According to PubChem BioAssay AID504408 (Broad Institute, 2011):
The whole screen tested about 300,000 compounds, of which about 5,200 (1.7%) were called active.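 The calls were made as follows: active = mean replicate activation of at least 50% with a set share of replicates each reaching 50%; inconclusive = only one of those two conditions met; inactive = mean below 50% and too few replicates reaching it.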 What follows is part of a selection rich in actives, with near analogues and random picks from the rest.

Assay: HSF-1 activators, primary screen, NIH3T3-HGL cells, MG132 stress, luminescence, single point (AID 504408);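 also: 0% = median of the neutral control wells and 100% = twice that signal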
Conditions: NIH3T3-HGL HSF-1 luciferase reporter, MG132, 8 h; at 9 µM; hits give high values
In the case of CCOc1ccc(CN(CCCl)CCCl)cc1C(=O)OC, the activation is reported as 68.2% (active). For COC(=O)C(c1ccccc1)N1CCCCCC1 (stereo not given), the activation was 1.63% (inactive). With O=C(NC(=S)N1C[C@H]2C[C@H](C1)c1cccc(=O)n1C2)c1ccc(F)cc1 the activation was -0.361% (inactive). With C=CCn1c(O)c(/C=N/N2CCOCC2)c(=O)[nH]c1=S the activation was 35% (inactive). For CN(C)CC1Oc2ccccc2OC1(O)c1ccccc1 (stereo not given), the activation was 89.4% (active). For COc1ccc(C2NCc3ccc4c(c3-n3cccc32)OCO4)cc1OC (stereo not given), the activation was 4.67% (inactive). With O=C1NC(=O)N(CCc2ccc(F)cc2)C(=O)/C1=C/C=C/c1ccccc1 the activation was 196% (active). In the case of CCCOC(=O)C1C2c3ccccc3C(c3ccccc32)C1C(=O)O (stereo not given), the activation is reported as -7.72% (inactive). For CC[C@H]1CC2CN3CCc4c([nH]c5ccccc45)C(C(=O)OC)(C2)C13 (stereo not given in full), the activation was 3.35% (inactive). With O=C(CCN1CCCCC1)NCC(=O)Nc1ccc(Br)cc1C(=O)c1ccccc1 the activation was -6.9% (inactive). For CCOC(=O)C1SC2(C(F)(F)C(F)F)CC1(O)c1c(c(OC)c3occc3c1OC)O2 (stereo not given), the activation was -4.08% (inactive). For O=C(O)COc1ccccc1/C=C1\C(=O)NC(=O)N(CCC2=CCCCC2)C1=O, the activation was 10% (inactive). For COC(=O)N1C(c2ccccc2)C1c1ccccc1 (stereo not given), the activation was 50.1% (active). With O=C(COC(=O)c1ccccc1)Nc1ccc(Cl)cc1C(=O)c1ccccc1 the activation was -9.79% (inactive). In the case of COc1ccc(-n2c(-c3ccccc3)nc3ccccc3c2=O)cc1, the activation is reported as -4.8% (inactive). With O=C1NC(=O)N(Cc2ccco2)C(=O)/C1=C\c1ccc(-c2ccc(F)cc2)o1 the activation was 14.8% (inactive). With O=C(O)C1CSC(c2cccnc2)N1 (stereo not given) the activation was 3.54% (inactive). In the case of CC12CCC3C(CCC4CC(=O)CCC43C)C1CC(=NO)C2=O (stereo not given), the activation is reported as -22.3% (inactive). For CNC(=O)O/N=C(\N)Cc1csc2ccc(Cl)cc12, the activation was 27.8% (inactive). In the case of O=C(CSC1c2ccccc2-c2ccccc21)N/N=C/c1ccccc1, the activation is reported as -4.94% (inactive).
